Screens (PubChem)
TDP1 cell CPT – qHTS for Inhibitors of human tyrosyl-DNA phosphodiesterase 1 (TDP1): qHTS in cells in presence of CPT; chicken DT40 Tdp1-/-;hTDP1 cells + 20 nM CPT, ATP luminescence, 48 h; Potency, µM (doses to about 46.2 µM), actives largely listed as inhibitors; 12% of 420,000 active; also: nearly all actives have a fitted effect of over 55% in size
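Cell growth measured by CellTiter-Glo luminescence after a minimum 48 h, 37 C compound exposure with 20 nM CPT in Tdp1-knockout DT40 cells stably expressing hTDP1, seeded 400/well; qHTS titration format.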
DT40 TDP1 no CPT – qHTS for Inhibitors of human tyrosyl-DNA phosphodiesterase 1 (TDP1): qHTS in cells in absence of CPT | DT40 Tdp1-/- hTDP1 cells, no CPT, ATP luminescence, 48 h | Potency, µM (titrated, usually from 46.2 µM), hits mostly inhibitors | 15% of 420,000 active | AID 686978, 2013; also: nearly all actives have a fitted effect of over 55% in size
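Camptothecin absent (DMSO only). Human TDP1-complemented DT40 knockout cells, 400 cells/well, 37 °C for minimum 48 hr; ATP measured via CellTiter-Glo, 30 min dark incubation, luminescence.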
KB-V1 cytotox – qHTS assay for MDR1-selective chemotherapeutics: Primary screen using the drug-selected MDR subline cells KB-V1 | KB-V1 MDR cells viability, CellTiter-Glo, 72 h | Potency, µM (top dose mostly 46.1 µM), usual class: cytotoxic | 3.4% of 400,000 active | AID 1347076, 2019; also: nearly all actives have a fitted effect of over 60% in size
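Drug-selected KB-V1 cells, grown in DMEM lacking phenol red with 10% FBS, receive compound titrations; after three days at 37 degrees C, surviving cell ATP is quantified by CellTiter-Glo luminescence and responses normalized and curve-fitted.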
HT1080 IDH1KD tx – qHTS for induction of synthetic lethality in tumor cells producing 2HG: qHTS for the HT-1080-IDH1KD cell line; HT-1080 IDH1 knockdown viability, ATP luminescence, 48 h; Potency, µM (doses to about 46.1 µM), actives largely listed as cytotoxic; 2% of 360,000 active; AID 686971, 2013
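Cytotoxicity counter-line: IDH1KD HT-1080, 48 h, CellTiter-Glo. Curves classed by r2, magnitude and activity.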
HT1080NT lethal – qHTS for induction of synthetic lethality in tumor cells producing 2HG: qHTS for the HT-1080-NT fibrosarcoma cell line. HT-1080-NT fibrosarcoma viability, CellTiter-Glo ATP luminescence, 48 h. Potency, µM (titrated, usually from 46.1 µM), actives largely listed as cytotoxic. AID 686970, 2013. 1.6% of 360,000 active;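 also: NT is the 2HG producing partner of a matched IDH1 knockdown line; nearly all actives have a fitted effect of over 55% in size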
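HT-1080-NT fibrosarcoma cells (2HG-overproducing), 750 cells/well in RPMI with 5% FBS, dosed after 2 h and incubated 48 h at 37C. CellTiter-Glo luminescence normalized to DMSO and no-cell wells; concentration-response curves fitted and classed.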
KB-3-1 cytotox – qHTS assay for MDR1-selective chemotherapeutics: Primary screen using the parental adenocarcinoma cell KB-3-1; KB-3-1 viability, CellTiter-Glo ATP luminescence, 72 h; Potency, µM (doses to about 46.1 µM), usual class: cytotoxic; 1.4% of 400,000 active; AID 1347075, 2019; also: nearly all actives have a fitted effect of over 60% in size
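Parental KB-3-1 viability, qHTS format: 72 h compound exposure, 37 °C; CellTiter-Glo; media-only wells and DMSO plates as controls; concentration-effect fits on corrected data.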
Numbers stand for hits; 0 = inactive; ? = inconclusive; - = not tested or not shown; ! = not confirmed by another sample. The list is not random: actives were taken first. Their share in the collection is about 19%. Calls follow the shape of the dose curve; as a rule, active = well fitted curve in the direction sought with a large enough effect; inconclusive = small, poorly fitted or top-dose-only effect, or another doubt; inactive = no such curve, though single readings can be large; an effect the other way counts as inactive or inconclusive.

SMILES	TDP1 cell CPT	DT40 TDP1 no CPT	KB-V1 cytotox	HT1080 IDH1KD tx	HT1080NT lethal	KB-3-1 cytotox
CC1Cc2ccccc2N1C(=O)COC(=O)c1ccc([N+](=O)[O-])o1 (stereo not given)	?	0	?	0	0	0
COc1ccc(Br)cc1-c1nc(CCl)cs1	13µM	15µM	0	0	0	0
NC(=O)COC(=O)c1c2c(nc3ccccc13)CCC2	0	0	0	0	0	0
COc1ccc(O)c(/C=N/Nc2nc(Nc3ccccc3)nc(-n3nc(C)cc3C)n2)c1	0.58µM	0.52µM	?	16µM	?	15µM
Cc1ccc(CN2CCC[C@]3(N[C@H](c4ccccc4)[C@@H]4C(=O)N(Cc5ccccc5)C(=O)[C@@H]43)C2=O)cc1	26µM	16µM	0	0	0	0
CCOc1ccccc1OCC(=O)Nc1cc(S(=O)(=O)N2CCCCC2)ccc1N1CCN(CC)CC1	23µM	16µM	?	0	0	0
CCSc1nc2sc3c(c2c(=O)n1-c1ccc(OC)cc1)CCN(C)C3	?	16µM	0	0	0	0
CN(C)c1ccc(/C=C/c2cc[n+](C)c3ccc4ccccc4c23)cc1	0.089µM	?	?	-	-	0.92µM
Cc1ccc(Nc2sc(C(=O)c3ccc(F)cc3)c(N)c2S(=O)(=O)c2ccc(C)cc2)cc1	18µM	?	-	-	-	-
NC(=O)c1ccccc1NC(=O)CN1CCN(Cc2ccccc2)CC1	0	0	0	0	0	0
Cc1cc(C)c(S(=O)(=O)N(C)c2ccccc2)c(C)c1	?	0	0	0	0	0
CCN1CCN(c2ccc(S(=O)(=O)N3CCCCC3)cc2NC(=O)c2ccccc2)CC1	?	?	0	0	0	0
Cc1ccc(CCNC(=O)C2CCN(S(=O)(=O)c3ccc4nc5c(c(C(=O)O)c4c3)CCCC5)CC2)cc1	0	0	0	0	0	?
CN(Cc1cnn(-c2ccc(F)cc2)c1)C(=O)[C@H]1O[C@@H](n2ccc(=O)[nH]c2=O)[C@H](O)[C@@H]1O	0	0	0	0	0	0
CCc1ccc(-n2c(N3CCN(c4cccc(Cl)c4)CC3)nc3ccccc3c2=O)cc1	6.5µM	8.2µM	-	-	-	-
COc1ccccc1-c1c(C)c(C)nc(N)c1C#N	0	0	0	0	0	0
COc1ccc2cnnc(SCC(=O)Nc3ccccc3)c2c1OC	0	?	2.9µM	0	0	0
COc1ccc(-c2cc(C(=O)Nc3nc4ccccc4s3)c3ccccc3n2)cc1OC	15µM	?	0	0	0	0
O=c1cc(CN2CCN(c3ccccc3F)CC2)c2cc(O)c(-c3ccccc3)cc2o1	?	6.5µM	0	0	0	0
Cc1cc(/C=C2\SC(=Nc3ccc(F)cc3)NC2=O)c(C)n1-c1ccc(S(N)(=O)=O)cc1	5.2µM	5.2µM	0	5.2µM	6.5µM	6.5µM
O=C(O)c1ccc(NS(=O)(=O)c2ccc(Cl)c(C(=O)Nc3ccccc3[N+](=O)[O-])c2)cc1	0	0	0	0	0	0
CCOC(=O)[C@]12CCC=C1N(Cc1ccco1)C(=O)[C@H](CC(=O)N1CCN(C(=O)c3ccco3)CC1)C2	0	0	0	0	0	0
COC(=O)c1ccccc1NC(=O)c1nc(S(=O)(=O)Cc2cccc(C)c2)ncc1Cl	2.9µM	2.6µM	-	-	-	-
Cc1cccc(NC(=O)C2CCN(S(=O)(=O)c3ccc4c(c3)OCCCO4)CC2)n1	?	21µM	?	?	0	?
CCCC(=O)Nc1c(I)cc(I)c(CC(CC)C(=O)O)c1I (stereo not given)	0	0	-	-	-	-
SMILES	TDP1 cell CPT	DT40 TDP1 no CPT	KB-V1 cytotox	HT1080 IDH1KD tx	HT1080NT lethal	KB-3-1 cytotox
CCOC(=O)C1(CCOc2ccccc2)CCN(C(=O)CCSC)CC1	0	?	0	0	0	0
COc1ccc(C(C)=O)cc1CSc1nc2cc(C(=O)O)ccc2c(=O)n1Cc1ccccc1	0	?	?	0	0	0
CC(=O)Nc1cc(C(F)(F)F)ccc1OCCOc1ccccc1	?	16µM	0	0	0	0
CCC1Nc2ncnc(N3CCc4ccccc4C3)c2N(Cc2ccc(Cl)cc2)C1=O (stereo not given)	21µM	?	0	0	0	?
CCOc1cc(C(=O)OCC(=O)Nc2cc(C)on2)cc(OCC)c1OCC	0	0	0	0	0	0
O=C(NNC(=O)c1ccccc1F)c1ccc(NS(=O)(=O)c2ccc(F)cc2)cc1	0	0	0	0	0	0
C=CCN(CC=C)Cc1c(C)[nH]c2ccc(C(=O)OCC)cc2c1=O	0	0	0	0	0	0
COCCOC(=O)c1[nH]c2c(c1C)C(=O)CC(c1ccc(N(C)C)cc1)C2 (stereo not given)	0	?	0	0	0	0
c1ccc(CN2CCN(C3CCCSc4ccccc43)CC2)cc1 (stereo not given)	?	23µM	0	0	0	0
CCOC(=O)c1cc2c(=O)n3ccccc3nc2n(CC2CCCO2)c1=NC(=O)c1ccc(OCC)cc1 (stereo not given)	6.5µM	5.8µM	0	-	-	0
COc1ccc(C)cc1NC(=O)c1cc(S(=O)(=O)NC2CCCCCC2)ccc1F	?	?	0	-	-	0
CCCn1c(SCC(=O)N2CCCc3ccccc32)nnc1-c1ccccn1	?	?	0	0	0	0
COC(=O)c1ccc(/C=C2/SC(=S)N(CCC(=O)NCCCN3CCOCC3)C2=O)cc1	?	?	0	0	0	0
COc1ccc(CNC(=O)CSc2nc3ccc(N)cc3s2)cc1	0	0	0	0	0	?
NC(Cc1ccccc1)c1csc(NC(=O)c2cccc(OC(F)(F)F)c2)n1 (stereo not given)	7.3µM	7.3µM	?	?	15µM	?
O=[N+]([O-])c1c(Nc2ccccc2O)cc(Cl)c2nonc12	4.6µM	3.7µM	?	5.8µM	10µM	?
Cc1ccc(S(=O)(=O)N2CCCCC2CCNC(=O)C(=O)Nc2ccccc2F)cc1 (stereo not given)	6.51µM	5.8µM	5.8µM	0	0	7.31µM
Cc1ccc(NC(=O)C2CCCN2C(=O)Oc2ccccc2)cc1C (stereo not given)	0	0	15µM	0	0	0
Cc1ccc(CNC(=O)C2CCN(C(=O)N3CC(C)Oc4ccc(Cl)cc43)CC2)cc1 (stereo not given)	?	18.4µM	0	-	-	0
